Reference: the supplement of paper PMC10338343
± gives the standard deviation. Over roughly 8,200 sequences, “pre-steady-state target cleavage rate” has its median near 0.024; the highest 2% begin near 1.3. The sample as a whole holds a higher share of the highest values than the screen did.

Test system: MIWI (PIWIL1) piRISC loaded with L1MC piRNA (30 nt)
Assay: pre-steady-state target cleavage rate (min^-1); MIWI and MILI are mouse PIWI proteins and EfPiwi is from a freshwater sponge; tags in brackets are library labels; higher = faster piRNA-guided slicing of the target
Conditions: guide: L1MC piRNA 5'p-UAACUAAAUACUAUGCAAGCUGUAGGUCCU
Procedure, shortened: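 A transcribed, DNA-blocked target RNA library […] was incubated at 33 °C for 0–8 or 0–960 min with 1 nM active affinity-purified piRISC carrying one synthetic guide, in HEPES–potassium acetate buffer with or without 500 nM GTSF1 partner protein. Uncleaved targets were then sequenced and normalised to depth and to weakly complementary targets. Data from three trials were pooled, with k3 capped at 0.0001 min^-1, and a burst-and-steady-state fit yielded the pre-steady-state cleavage rate.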

[1] = auxiliary factor: 500 nM mouse GTSF1
[2] = auxiliary factor: none (no GTSF1)
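Note: 1 nM active piRISC with 0.1 nM target library at 33 °C single turnover.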

Sequence	pre-steady-state target cleavage rate [1]	pre-steady-state target cleavage rate [2]
UCCUGGAUGAGCUAGCAUAGUAUUUAGUUA	0.617 ± 0.05	0.0107 ± 0.0036
AGGACCUACAGCGUGCAUAGUAUUUAGUUA	1.34 ± 0.054	0.0658 ± 0.011
AGGAGCUUCAGCUUGCAUAGUAUUUAGUUA	1.48 ± 0.047	0.0864 ± 0.015
UCCUGCAACAGCUUGGAUAGUAUUUAGUUA	1.24 ± 0.1	0.0688 ± 0.012
UCGACCUACAGUUUGCAUAGUAUUUAGUUA	1.37 ± 0.054	0.0619 ± 0.0092
AGGACGAACAGCUUGCAUAGUAUUUAGUUA	1.27 ± 0.045	0.084 ± 0.016
UCCUGCUACAGCUUGCAUAUUAUUUAGUUA	1.31 ± 0.066	0.0449 ± 0.0088
UGCACCUACAGCUUGCAUAGUAUUUACUUA	0.46 ± 0.056	0.0724 ± 0.017
UCCUGGAUGUGCUUGCAUAGUAAUUUGUUA	0.0171 ± 0.0079	0.00536 ± 0.0029
UGGAGCUACUGCUUGCAUAGUAUUUAGUUA	1.09 ± 0.055	0.0621 ± 0.0085
UCCACCUACACCUUGCAUAGUUUUUAGUUA	0.249 ± 0.032	0.0171 ± 0.0033
UCGACCUACAGCAUGCUUAGUAUUUAGUUA	0.915 ± 0.057	0.0113 ± 0.0023
UCGACCUACUGCUUGCUUAGUAUUUAGUUA	1.52 ± 0.061	0.031 ± 0.0067
ACCUCCUACAGCUUGCAUAGUAUUUAGAAA	0.54 ± 0.061	0.00602 ± 0.0029
UGGACCUACAGCUUGCAUAGUUUUUACUUA	0.0927 ± 0.013	0.0125 ± 0.0027
AGGACCUAGAGCUUGCAUAGUUUUUAGUUA	0.343 ± 0.023	0.0238 ± 0.0061
AGCACCAACAGCUUGCAUAGUAUUUAGUUA	1.03 ± 0.058	0.0664 ± 0.011
UCCUCCUUCAGCUUGCAUAGUAUUUAGUUA	1.23 ± 0.036	0.0537 ± 0.0085
UCCUCCUACAGCCUGCAUAGUAUUUAGUUA	1.18 ± 0.038	0.056 ± 0.0094
UCCUUCUACAGCUUGCAUAGUAUUUAGUUA	1.02 ± 0.033	0.0527 ± 0.0083
UCCACCUACAGCUUGCAAAGUAUUUAGUUA	0.937 ± 0.044	0.0318 ± 0.0069
UCGAGGUACAGCUUGCAUAGUAUUUUCAAA	0.278 ± 0.038	0.00215 ± 0.0021

Sequence	pre-steady-state target cleavage rate [1]	pre-steady-state target cleavage rate [2]
UCCUGGAACAGCUUGGAUAGUAUUUUGUUA	0.745 ± 0.075	0.0289 ± 0.0047
UCCUGGAUGAGCUUGCUUAGUUUUUAGUUA	0.0242 ± 0.0064	0.00971 ± 0.0022
UCCACCUACAUCUUGCAUAGUAUUUAGUUA	0.85 ± 0.036	0.0567 ± 0.0096
AGGACCUACAGGUUCCAUAGUAUUUAGUUA	0.659 ± 0.17	
UCCUGGAUCAGCUUGCUUAGUAUUUAGAAA	0.116 ± 0.021	0.00482 ± 0.0028
UCGACGAUCAGCUUGCAUAGUAUUUAGUAA	1.05 ± 0.063	0.048 ± 0.011
UCCUGGAUCAGGUAGCAUAGUAUUUAGUUA	0.0152 ± 0.0033	0.00289 ± 0.0022
UCGUCCUACAGCUUGCAAAGUAUUUAGUUA	1.3 ± 0.032	0.0388 ± 0.0068
UCCAGCUACAGCUUGCUUAGUAUUUAGUUA	0.78 ± 0.039	0.0235 ± 0.004
AGGACCUACAACUUGCAUAGUAUUUAGUUA	1.08 ± 0.031	0.0712 ± 0.011
UCGACCAAGAGCUUGCAUAGUAUUUAGUUA	0.954 ± 0.04	0.0547 ± 0.011
UGGACCUACAGCUUGCAUAGUAUUUAUUA	0.126 ± 0.015	0.00594 ± 0.0034
UCCUGGAUCAGCUUGCAUAGUAUUUAGUUUA	1.64 ± 0.071	0.0415 ± 0.011
UCGACCUUCAGCUUGCAUAGUAUUUAGUUA	1.51 ± 0.047	0.0696 ± 0.012
UCCUGGAUGUGCUUGCAUAGUGAUUUAGUUA	0.00393 ± 0.0038	
UCGACCUUCAGCUUGCAUAGUAUUUAGAAA	0.659 ± 0.064	0.0103 ± 0.0029
UGGAACUACAGCUUGCAUAGUAUUUAGUUA	1.09 ± 0.041	0.0698 ± 0.011
UCCUGGUUCAGCUUGCAUAGUAUUUACUUA	0.18 ± 0.041	0.0237 ± 0.0048
UCCUGGUACAGAUUGCAUAGUAUUUAGUUA	0.58 ± 0.071	0.0178 ± 0.0046
AGCACCUACACCUUGCAUAGUAUUUAGUUA	0.739 ± 0.074	0.0408 ± 0.0062
UCGACCUAGAGCUUGCUUAGUAUUUAGUUA	1.34 ± 0.048	0.0282 ± 0.0063
UCGACCUACAGCUUGCAUAGAUUUUAGUAA	0.124 ± 0.023	

Sequence	pre-steady-state target cleavage rate [1]	pre-steady-state target cleavage rate [2]
UGCGACCUACAGCUUGCAUAGUAUUUAGUUA	1.41 ± 0.057	0.0975 ± 0.02
UGGACCUACAGCUCUGCAUAGUAUUUAGUUA	1.56 ± 0.11	0.0566 ± 0.014
UGGACCAACUGCUUGCAUAGUAUUUAGUUA	1.27 ± 0.055	0.0655 ± 0.011
AGGACCUACAGCUUGCAAUGUAUUUACAAA	0.0775 ± 0.019	
UCCACCUACAGCUUGCUUAGUAUUUAGAAA	0.226 ± 0.037	
UCCACGUACAGCUAGCAUAGUAUUUAGUUA	0.815 ± 0.028	0.0177 ± 0.0033
UCGACCUACAGGUUGCAUAGUAUUUACUUA	0.296 ± 0.04	0.025 ± 0.0051
AGGACCUACAGCUUGCAUAGUAUUAUCUAA	0.404 ± 0.066	
AGGACCUACAGCUUGCAUAGUAUAUUAGUUA	1.18 ± 0.097	0.0609 ± 0.015
AGGACCUUCAGCUUGGAUAGUAUUUAGUUA	1.48 ± 0.052	0.0657 ± 0.012
UCGACCUACAGCUUGGUUAGUAUUUUCAAA	0.0241 ± 0.0089	
UCCACCUACAGCUUGAAUAGUAUUUAGUUA	1.01 ± 0.035	0.0277 ± 0.0053
UGGUGGUACAGCUUGCAUAGUAUUUAGUUA	1.3 ± 0.046	0.0711 ± 0.012
UCCUGCUACAGCUUGCUAUAGUAUUUAGUUA	0.0317 ± 0.011	
UCCACCUACAGCUUGCUUAGUAUAUAGUUA	0.357 ± 0.027	0.0111 ± 0.0025
UGGACCUUCAGCUUGCUUAGUAUUUAGUUA	1.49 ± 0.09	0.0441 ± 0.011
UCCUGGUUCAGCUUGGAUAGUAUUUAGUUA	0.791 ± 0.063	0.0603 ± 0.014
UCCUGCUACAGCUUGCAUAGUCAUUUAGUUA	0.0744 ± 0.02	0.00362 ± 0.0031
UCCAUCCUACAGCUUGCAUAGUAUUUAGUUA	0.558 ± 0.029	0.0561 ± 0.0096
UCCUGGAUGUCCAUGCAUAGUAUUUUGUUA	0.00484 ± 0.0039	
UCGACCUUCUGCUUGCAUAGUAUUUAGUUA	1.45 ± 0.048	0.0653 ± 0.011
